# Sampled rows, rich in hits. Any-hit rate of the full collection: about 5.9%.
# KB-3-1 tox: KB-3-1 parental cell cytotoxicity; KB-3-1 viability, CellTiter-Glo ATP luminescence, 72 h; AID 1347075; Potency, µM (titrated, usually from 46.1 µM), most hits filed as cytotoxic; 1.4% of 400,000 active; note: % is set by controls: 0 for no effect and ±100 for the full control effect; nearly all actives have a fitted effect of over 60% in size
#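 Parental KB-3-1 adenocarcinoma cells in phenol-red-free DMEM with 10% FBS were pin-treated with compounds at several concentrations, incubated 72 h at 37 °C, and viability read by CellTiter-Glo luminescence; concentration-effect curves were fitted after normalization.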
# HepG2 tox: kills HepG2 cells in TGF-b inhibitor counter-screen | HepG2 CAGA-GFP viability, ATP luminescence, 18 h | Potency, µM (highest dose often 46.1 µM), without a hit: top-dose activity change, negative = cytotoxicity, usual class: cytotoxic | 0.76% of 410,000 active
#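 HepG2 CAGA-GFP cells (1000/well, DMEM with 1% FBS) received compound, then TGF-beta at 500 pg/mL final, and were incubated 18 hours at 37 degrees C. Viability was read by CellTiter-Glo luminescence. Media-only wells were set as complete cell-killing and DMSO as no toxicity.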
# TGFb SMAD3 inh: TGF-b pathway inhibition | HepG2 CAGA-GFP TGF-b/SMAD3 reporter, GFP fluorescence, 18 h; TGF-beta stimulated, 500 pg/mL final | Potency, µM (top dose mostly 46.1 µM), inactives show at the highest dose activity, negative = inhibition, usual class: inhibitors | 1.2% of 410,000 active | AID 588855; note: % is set by controls: 0 for no effect and ±100 for the full control effect; nearly all actives have a fitted effect of over 65% in size
#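 HEPG2 CAGA-GFP, 1000 cells/well; 2 h settle, 37 C; cpd via pin tool; TGF-b 500 pg/mL final; 18 h, 37 C; GFP imaging ex488/em500-530; %Activity normalised to -TGF-b and +DMSO controls; CRC fit, curve class.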
# KB-V1 MDR tox: kills drug-selected multidrug resistant KB-V1 cells; KB-V1 MDR cells viability, CellTiter-Glo, 72 h; Potency, µM (doses to about 46.1 µM), most hits filed as cytotoxic; 3.4% of 400,000 active; AID 1347076; note: % is set by controls: 0 for no effect and ±100 for the full control effect; nearly all actives have a fitted effect of over 60% in size
#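 KB-V1, DMEM (no phenol red) + 10% FBS; cpd pin-transferred, titration series; 72 h, 37 degrees C; CellTiter-Glo, luminescence. Data normalized, curve-fit.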
# ATXN2 expr inh: reduces ATXN2 reporter expression in HEK-293 cells | HEK-293 ATXN2-luciferase reporter, luminescence, 24 h | Potency, µM (titrated, usually from 57 µM), inactives show at the highest dose activity change, negative = inhibition, usual class: inhibitors | 0.72% of 360,000 active | AID 1745845; note: % is set by controls: 0 for no effect and ±100 for the full control effect; nearly all actives have a fitted effect of over 55% in size
#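 ATXN2-luciferase reporter cells (luciferase flanked by upstream and downstream ATXN2 gene portions) were treated 24 h at 37 °C with compounds at up to 57 uM. SteadyGlo luminescence gave expression; GF-AFC fluorescence gave viability.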
# S2 tox: viability counter-screen for ATXN expression inhibitors | S2 cells (HEK-293 line with an ATXN2-luciferase reporter) viability, CellTiter-Fluor protease fluorescence, 24 h | Potency, µM (doses to about 56.7 µM), usual class: cytotoxic | 0.49% of 400,000 active; note: nearly all actives have a fitted effect of over 40% in size
# Active calls of the source: *; i = inactive; ? = inconclusive; · = not tested or not shown. Calls come from the whole dose curve; as a rule, active = well fitted curve in the direction sought with a large enough effect; inconclusive = small, poorly fitted or top-dose-only effect, or another doubt; inactive = no such curve, though single readings can be large; an effect the other way counts as inactive or inconclusive. Potency is the fitted concentration of half-maximal effect.
SMILES,KB-3-1 tox,HepG2 tox,TGFb SMAD3 inh,KB-V1 MDR tox,ATXN2 expr inh,S2 tox
O=C(NCCC1CCCCN1S(=O)(=O)c1ccc(F)cc1)C(=O)NCCN1CCOCC1 (centres undefined),i,0%,18%,i,-4%,?
Cc1sc2ncnc(N3CCN(Cc4ccccc4)CC3)c2c1-c1ccc(F)cc1,?,1%,1%,15µM*,-24%,i
Cc1noc(-c2ccc(-c3noc(-c4cccc(F)c4)n3)cc2)n1,i,2%,-10%,i,-1%,?
CN(C(=O)c1cccc(C(F)(F)F)c1)C1CCCc2ccccc21 (centres undefined),i,4%,-9%,i,-17%,i
O=S(=O)(Nc1nc2ccccc2nc1N1CCc2ccccc2C1)c1ccc(Br)cc1,?,7%,-21%,i,17%,i
CCCc1cc(=O)[nH]c(SCc2cc(C(=O)OC)c(C)o2)n1,i,-1%,2%,i,-5%,i
Cc1ccc(C(=O)c2cc([N+](=O)[O-])ccc2N2CCN(C)CC2)cc1,5.2µM*,-20%,11%,3.7µM*,?,i
COc1cccc(CNC(=O)c2c(OC)cc(=O)n3c2CCN(C(=O)c2cc(F)cc(F)c2)CC3)c1,·,·,·,·,·,i
O=C1C(Cl)=C(NCCN2CCCCC2)C(=O)c2ccccc21,?,-92%,1.6µM*,?,14µM*,20µM*
c1ccc(-c2nnc(-c3ccccn3)s2)nc1,?,-6%,-13%,i,8.9µM*,i
COc1cc(-c2nnc(SCC(=O)NCc3ccccc3Cl)o2)cc(OC)c1OC,i,0%,3%,i,10%,i
CCn1c2ccccc2c2cc(/C=C3\C=Cc4ccccc43)ccc21,i,-21%,9%,i,·,·
CC(O)(COc1ccccc1)c1ccc2c(c1)CN(Cc1cccc3ncccc13)CCO2 (centres undefined),·,·,·,·,·,i
COc1ccc(/C=N/Nc2cc(C)nc3ccc(OC)cc23)c(OC)c1,?,-107%,10µM*,?,?,·
Cc1ccc(NC(=O)C2CCCN(S(=O)(=O)c3ccc4c(c3)oc(=O)n4C)C2)cc1Cl (centres undefined),i,-4%,?,i,5%,i
CC(NC(=O)/C(C#N)=C/c1ccc([N+](=O)[O-])o1)c1ccccc1 (centres undefined),?,-79%,?,i,?,?
CC(C)(C)OC(=O)N1CCC(c2c(C(=O)N3CCN(c4ccccn4)CC3)cnn2-c2ccc(F)cc2F)CC1,i,-13%,?,i,·,·
CC(C)C(=O)Nc1cccc(-c2nc3ncccc3o2)c1,?,-13%,-1%,i,13%,i
COCC(=O)N[C@H]1CC[C@@H](CC(=O)NCc2ccccc2OC)O[C@@H]1CO,i,·,·,i,·,·
CCn1c(COc2cccc(C)c2)nnc1SCC(=O)Nc1cccc(C(=O)OC)c1,i,-4%,1%,i,-2%,i
O=[N+]([O-])c1cccc(C=NN=C2c3ccccc3-c3ccccc32)c1,i,-1%,4%,21µM*,-16%,i
O=C(CSc1ccsc1[N+](=O)[O-])NCc1ccccc1,5.8µM*,3%,-2%,?,88%,i
C[n+]1c2n(c3ccccc31)N=C(c1ccc(Cl)cc1)CS2,5.8µM*,-13%,0%,i,?,i
CC(C)c1ccccc1NC(=O)CCc1nc2ccccc2s1,i,3%,-42%,18µM*,6%,i
Cc1ccc(C2CC(C(F)(F)F)n3nc(C(=O)NCc4c(C)nn(C)c4C)c(Cl)c3N2)cc1 (centres undefined),21µM*,-59%,13µM*,5.8µM*,?,i
SMILES,KB-3-1 tox,HepG2 tox,TGFb SMAD3 inh,KB-V1 MDR tox,ATXN2 expr inh,S2 tox
O=C(C[C@@H]1C[C@H]2c3cc(NC(=O)C4CCC4)ccc3O[C@H]2[C@@H](CO)O1)NCc1ccc(-c2ccccc2)cc1,?,16µM*,?,i,?,?
Cc1ccccc1N=C1Nc2ccccc2N[C@]12C[C@H]1CCCC(=O)N3CC[C@@H](C2)[C@@H]13,i,35%,8%,i,·,·
CC(O)(COc1ccccc1)c1ccc2c(c1)CN(Cc1cccc3cccnc13)CCO2 (centres undefined),·,·,·,·,·,i
COc1cccc(NC(=O)C2C3CCC4C(CCC32)C4(Cl)Cl)c1 (centres undefined),i,-10%,1%,12µM*,8%,i
CC(C)(CC(=O)NCc1ccc(Cl)cc1Cl)CC1=NS(=O)(=O)c2ccccc2N1,?,-51%,?,?,25µM*,i
COc1ccc(Cn2nnnc2C(c2cccs2)N2CCCCCC2)cc1 (centres undefined),?,2%,?,16µM*,-13%,i
CCOc1ccc(N2CC(C(=O)Nc3ccc4c(c3)OCCO4)CC2=O)cc1 (centres undefined),5.2µM*,-7%,7%,i,3%,i
CC(C)C[C@@H](C(=O)NC1CCN(Cc2ccccc2)CC1)N1C(=O)N2CCc3c([nH]c4ccccc34)[C@@]2(C)C1=O,?,13µM*,?,?,?,25µM*
COc1ccccc1CNC(=O)CCC1N=C2c3ccccc3N=C(SCC(=O)Nc3ccc(N(C)C)cc3)N2C1=O (centres undefined),i,-23%,-27%,i,10%,i
CCN(CC)S(=O)(=O)c1ccc(C(=O)NC2CC(=O)N(c3ccc4c(c3)OCCO4)C2)cc1 (centres undefined),i,-5%,0%,?,5%,i
C=CCNC(=O)C(=O)NCCOc1ccccc1Cl,7.3µM*,-18%,-4%,i,5%,i
Cc1ccc(C(C(=O)NC2CCCCC2)N(Cc2ccco2)C(=O)Cc2c[nH]c3ccccc23)o1 (centres undefined),i,3%,?,10µM*,-26%,?
O=C(COc1ccc(Cl)cc1)N1CCN(c2ccc([N+](=O)[O-])c(N3CCCCC3)c2)CC1,i,-14%,-13%,i,-22%,i
O=C(CCCCn1c(=O)[nH]c2ccsc2c1=O)N1CCN(c2cccc(C(F)(F)F)c2)CC1,i,-49%,10µM*,i,?,?
COC1=C(c2ccccc2)C(=O)c2ccccc2C1=O,i,22µM*,11µM*,?,?,·
COc1ccc(Nc2nn(-c3ccc(OC(F)(F)F)cc3)nc2C(C)=O)cc1,·,-1%,-7%,·,·,·
Cc1cccc(NC(=O)NCCN2CCCCC2)c1,i,2%,14%,i,·,i
